Source: the supplement of paper PMC10646978
± gives the standard deviation.

Legend:
Settings in all cases: modulator concentration 10 µM
[1] = tested on: RAW-Dual (murine macrophage reporter line); experiment: NF-kB reporter (SEAP) activity fold change vs agonist alone; higher = enhanced NF-kB activity
How it was run: (§1)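 RAW-Dual murine macrophage reporter cells were plated at 50 000 per well in 384-well plates, pin-transferred compound to 10 μM final, and pre-incubated for 1 hour at 37 °C before a PRR agonist was added and the cells incubated overnight. NF-κB activity was read from supernatant SEAP with QUANTI-Blue at 620 nm absorbance, and IRF activity from Lucia luciferase with QUANTI-Luc by luminescence. Each signal was expressed as fold change by dividing by the mean agonist-only control on the same plate. Two replicate plates were averaged, with errors obtained by propagation.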

[2] = tested on: RAW-Dual (murine macrophage reporter line); experiment: IRF reporter (Lucia luciferase) activity fold change vs agonist alone; higher = enhanced IRF activity
How it was run: as §1

[3] = tested on: RAW-Dual (murine macrophage reporter line); experiment: viability score (confluency relative to resting cells, overnight) (fraction); higher = more viable, active = viable (0.7 or more)
How it was run: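 Two confluency masks, generated with IncuCyte software over all imaged wells, were applied to IncuCyte images of RAW-Dual macrophages. The cells, in 384-well plates, had been exposed overnight to 10 μM final compound. The viability score is confluency as a fraction of resting cells, and a compound met the cutoff only with both masks above 70% of resting cells.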

[4] = agonist: CpG ODN 1826 0.5 ug/mL

Row | Structure (SMILES) | NF-kB reporter [1, 4] | NF-kB reporter ([1]; agonist: LPS 0.1 ug/mL) | NF-kB reporter ([1]; agonist: MPLA […]) | IRF reporter ([2]; agonist: 3'3'-cGAMP 10 ug/mL) | IRF reporter ([2]; agonist: LPS 0.1 ug/mL) | IRF reporter ([2]; agonist: MPLA […]) | viability score [3]
1 | O=C1NC(=O)C(=CNc2cccc(O)c2)C(=O)N1 | 0.859 ± 0.075 | 0.914 ± 0.053 | 1.09 ± 0.13 | 0.977 ± 0.062 | 1.43 ± 0.1 | 1.6 ± 0.17 | 1.01 (active)
2 | C=C1C[C@@H]2[C@H](CC[C@]3(C)C(=O)CC[C@@H]23)[C@@]2(C)C=CC(=O)C=C12 | 0.843 ± 0.064 | 0.79 ± 0.091 | 0.984 ± 0.033 | 0.789 ± 0.051 | 0.911 ± 0.095 | 0.908 ± 0.16 | 0.987 (active)
3 | O=C1NC(=O)C(=Cc2cccn2-c2ccc(Br)cc2)C(=O)N1 | 1.09 ± 0.09 | 0.758 ± 0.06 | 1.08 ± 0.04 | 0.876 ± 0.094 | 0.91 ± 0.14 | 0.844 ± 0.18 | 0.997 (active)
4 | COc1cc2c(c(OC)c1OC)-c1ccc(O)c(=O)cc1C(NC(C)=O)CC2 (centres undefined) | 2.16 ± 0.12 | 1.27 ± 0.084 | 1.52 ± 0.16 | 0.705 ± 0.024 | 1.26 ± 0.082 | 1.08 ± 0.19 | 0.754 (active)
5 | COc1cc(C2c3cc4c(c(O)c3CC3COC(=O)C32)OCO4)cc(OC)c1OC (centres undefined) | 2.38 ± 0.14 | 1.31 ± 0.086 | 2.08 ± 0.14 | 0.0984 ± 0.0043 | 1.75 ± 0.2 | 1.92 ± 0.17 | 0.735 (active)
6 | Fc1ccc(CNCCc2c[nH]c3ccccc23)cc1 | 0.733 ± 0.32 | 1.08 ± 0.15 | 0.955 ± 0.075 | 0.751 ± 0.063 | 1.1 ± 0.12 | 1.29 ± 0.28 | 0.599 (inactive)
7 | CCC1(c2ccccc2)C(=O)N(Cc2ccccc2)C(=O)N(Cc2ccccc2)C1=O | 0.516 ± 0.03 | 1.08 ± 0.1 | 0.967 ± 0.056 | 1.17 ± 0.093 | 1.25 ± 0.14 | 1.18 ± 0.11 | 1.01 (active)
8 | O=C(CCCN1CCC(n2c(=O)[nH]c3ccccc32)CC1)c1ccc(F)cc1 [Prestw-484] | 0.641 ± 0.18 | 1.11 ± 0.096 | 1.02 ± 0.097 | 0.851 ± 0.035 | 1.1 ± 0.12 | 1.33 ± 0.14 | 1 (active)
9 | COc1ccc(CNCCc2c[nH]c3ccccc23)cc1OC | 0.397 ± 0.056 | 0.947 ± 0.12 | 0.808 ± 0.077 | 0.763 ± 0.03 | 1.33 ± 0.26 | 1.34 ± 0.24 | 1.01 (active)
10 | O=C(O)CC[N+](=O)[O-] | 0.87 ± 0.22 | 0.979 ± 0.066 | 0.974 ± 0.063 | 0.912 ± 0.086 | 0.96 ± 0.23 | 0.933 ± 0.12 | 1 (active)
11 | CC(=O)Oc1ccc(C=Cc2cc(OC(C)=O)cc(OC(C)=O)c2)cc1 | 1.12 ± 0.069 | 1.15 ± 0.073 | 1.12 ± 0.092 | 0.87 ± 0.029 | 0.953 ± 0.088 | 0.896 ± 0.093 | 1 (active)
12 | O=C1NC(=O)N(c2ccccc2F)C(=O)C1=Cc1ccc(OCc2ccc([N+](=O)[O-])cc2)c(Cl)c1 | 0.917 ± 0.072 | 1.03 ± 0.068 | 0.894 ± 0.057 | 0.916 ± 0.049 | 1.22 ± 0.15 | 1.02 ± 0.065 | 1.01 (active)
13 | Cc1cccc(COc2ccc(C=C3C(=O)NC(=S)NC3=O)cc2)c1 | 0.855 ± 0.07 | 0.875 ± 0.047 | 1.14 ± 0.099 | 0.844 ± 0.056 | 0.992 ± 0.093 | 0.969 ± 0.12 | 0.981 (active)
14 | COc1ccc(CCNCc2ccc3ccccc3c2)cc1OC | 0.42 ± 0.095 | 0.762 ± 0.058 | 0.849 ± 0.08 | 0.893 ± 0.045 | 1.17 ± 0.12 | 1.24 ± 0.14 | 0.984 (active)
15 | CC[N+]1(C)CCCC(OC(=O)C(O)(c2ccccc2)c2ccccc2)C1 (centres undefined) [Prestw-760] | 0.921 ± 0.061 | 0.955 ± 0.092 | 0.966 ± 0.073 | 0.952 ± 0.038 | 1.13 ± 0.09 | 0.973 ± 0.18 | 0.994 (active)
16 | CN1C(=O)NC(=O)C(=Cc2cc(Br)cc(Cl)c2O)C1=O | 0.19 ± 0.019 | 0.505 ± 0.026 | 1.32 ± 0.63 | 0.537 ± 0.042 | 1.11 ± 0.078 | 0.942 ± 0.079 | 1.01 (active)
17 | COc1cc(OC)c(OC)cc1C=O | 1.08 ± 0.3 | 1.04 ± 0.082 | 1.02 ± 0.067 | 0.794 ± 0.027 | 1.02 ± 0.11 | 0.99 ± 0.22 | 0.992 (active)
18 | O=C1NC(=O)C(=CNc2ccccc2C(F)(F)F)C(=O)N1 | 1.13 ± 0.11 | 0.946 ± 0.11 | 1.04 ± 0.1 | 1.02 ± 0.034 | 1.21 ± 0.24 | 1.2 ± 0.2 | 1.02 (active)
19 | COc1cc2c(cc1O)CC1c3c(cc(O)c(OC)c3-2)CCN1C (centres undefined) | 0.916 ± 0.23 | 0.96 ± 0.078 | 0.924 ± 0.092 | 0.881 ± 0.03 | 1.17 ± 0.16 | 1.12 ± 0.11 | 0.999 (active)
20 | COc1cc2c(c(OC)c1OC)-c1ccc(OC)c(=O)cc1[C@@H](NC(C)=O)CC2 | 2.45 ± 0.12 | 1.8 ± 0.14 | 2.47 ± 0.11 | 0.0843 ± 0.011 | 1.5 ± 0.13 | 1.91 ± 0.42 | 0.687 (inactive)
21 | CN1C2CCC1CC(OC(=O)C(CO)c1ccccc1)C2 (centres undefined) | 1.23 ± 0.29 | 1.19 ± 0.083 | 1.14 ± 0.098 | 0.91 ± 0.032 | 1.24 ± 0.15 | 1.15 ± 0.16 | 0.986 (active)
22 | CN(C)CCC(=O)c1ccccc1 | 0.736 ± 0.06 | 0.28 ± 0.032 | 0.33 ± 0.018 | 0.155 ± 0.054 | 0.134 ± 0.0059 | 0.09 ± 0.0096 | 0.463 (inactive)
23 | CC12CC1(C)C(=O)N(c1cc(Cl)cc(Cl)c1)C2=O (centres undefined) | 1.06 ± 0.092 | 1.1 ± 0.097 | 0.96 ± 0.045 | 0.942 ± 0.085 | 1.11 ± 0.081 | 1.18 ± 0.17 | 1 (active)
24 | CC(=O)OC1CCC2(C)C(CCC3C4CCC(=O)C4(C)CCC32)C1 (centres undefined) | 1.22 ± 0.29 | 1.06 ± 0.054 | 1.02 ± 0.089 | 0.939 ± 0.032 | 1.21 ± 0.19 | 1.11 ± 0.18 | 1.01 (active)
25 | CCOC(=O)c1ccccc1-c1ccc(C=C2C(=O)NC(=O)N(c3cccc(C)c3)C2=O)o1 | 1 ± 0.18 | 0.965 ± 0.11 | 0.881 ± 0.069 | 1 ± 0.029 | 1.2 ± 0.14 | 1.09 ± 0.12 | 0.995 (active)
26 | COc1ccc(CCNCc2ccc(OC)c(OC)c2OC)cc1OC | 1.01 ± 0.11 | 0.876 ± 0.14 | 0.942 ± 0.052 | 0.927 ± 0.16 | 1.01 ± 0.044 | 0.997 ± 0.11 | 0.998 (active)
27 | c1cc2c(cc1C1OCC3C(c4ccc5c(c4)OCO5)OCC13)OCO2 (centres undefined) | 0.745 ± 0.22 | 1.16 ± 0.058 | 1.1 ± 0.082 | 0.841 ± 0.041 | 1.22 ± 0.17 | 1.24 ± 0.12 | 1 (active)
